From PubChem BioAssay (NCI)
The panel holds about 83,000 compounds, 20% with a hit somewhere; the sample as a whole holds those more often.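 The endpoint reported here, percent growth, reads 100 for growth as untreated, 0 for no net growth and -100 for all cells dead.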 The source made the active and inactive calls. Rule for the calls: active = growth percent below 10; inactive = the rest.

What was measured:
Assay in all cases: NCI-60 one-dose screen, 48 h (100 = growth as untreated, 0 = no growth, -100 = all killed)
Settings in all cases: 10 µM unless noted
SK-MEL-2 melanoma = system: SK-MEL-2 melanoma
EKVX NSCLC = system: EKVX NSCLC
SN12C renal = system: SN12C renal
UO-31 renal = system: UO-31 renal
TK-10 renal = system: TK-10 renal
ACHN renal = system: ACHN renal
CAKI-1 renal = system: CAKI-1 renal
CCRF-CEM leukemia = system: CCRF-CEM leukemia
MOLT-4 leukemia = system: MOLT-4 leukemia
SR leukemia = system: SR leukemia
RPMI-8226 leukemia = system: RPMI-8226 leukemia
OVCAR-8 ovarian = system: OVCAR-8 ovarian
OVCAR-5 ovarian = system: OVCAR-5 ovarian
OVCAR-4 ovarian = system: OVCAR-4 ovarian
SK-OV-3 ovarian = system: SK-OV-3 ovarian
IGROV1 ovarian = system: IGROV1 ovarian
OVCAR-3 ovarian = system: OVCAR-3 ovarian
HS 578T breast = system: HS 578T breast
NCI/ADR-RES ovarian = system: NCI/ADR-RES ovarian

Measured: growth

CCN(CC)c1ccc(C(=O)c2ccccc2)cc1
inactive: SK-MEL-2 melanoma 96.3% | EKVX NSCLC 98.4% | SN12C renal 98.8% | UO-31 renal 82% | TK-10 renal 97.9% | ACHN renal 98.2% | CAKI-1 renal 83.1% | CCRF-CEM leukemia 104% | MOLT-4 leukemia 87.6% | SR leukemia 86.2% | RPMI-8226 leukemia 95.8% | OVCAR-8 ovarian 97% | OVCAR-5 ovarian 100% | OVCAR-4 ovarian 97.3% | SK-OV-3 ovarian 98.6% | IGROV1 ovarian 89.8% | OVCAR-3 ovarian 103% | HS 578T breast 102% | NCI/ADR-RES ovarian 89.4%

CC1(C)CC[C@]23CC[C@]4(C)[C@H](CC[C@@H]5[C@@]6(C)CCCNC(C)(C)[C@@H]6CC[C@]54C)[C@H]2[C@H]1OC3
inactive: SK-MEL-2 melanoma 10.5% | EKVX NSCLC 23.2% | SN12C renal 17.7% | SK-OV-3 ovarian 75.8%
active: UO-31 renal 2.86% | TK-10 renal 0.422% | ACHN renal -88.3% | CAKI-1 renal -92% | CCRF-CEM leukemia -6.07% | MOLT-4 leukemia -32.7% | SR leukemia -30.2% | RPMI-8226 leukemia -29.7% | OVCAR-8 ovarian -45.6% | OVCAR-5 ovarian 8.55% | OVCAR-4 ovarian -51.2% | IGROV1 ovarian -58.7% | OVCAR-3 ovarian -31.2% | HS 578T breast -9.12%

Cc1c(C(=O)NCCC(=O)NO)sc2ncnc(Nc3ccc(F)c(Cl)c3)c12
inactive: SK-MEL-2 melanoma 101% | EKVX NSCLC 99.4% | SN12C renal 103% | UO-31 renal 84.8% | TK-10 renal 107% | ACHN renal 102% | CAKI-1 renal 96.6% | CCRF-CEM leukemia 105% | MOLT-4 leukemia 115% | SR leukemia 111% | RPMI-8226 leukemia 110% | OVCAR-8 ovarian 101% | OVCAR-5 ovarian 108% | OVCAR-4 ovarian 109% | SK-OV-3 ovarian 129% | IGROV1 ovarian 106% | OVCAR-3 ovarian 107% | HS 578T breast 103% | NCI/ADR-RES ovarian 101%

Cc1ccc(-c2[nH][nH]c(=O)c2-c2nc3ccccc3s2)cc1
inactive: SK-MEL-2 melanoma 108% | EKVX NSCLC 97.4% | SN12C renal 98.7% | UO-31 renal 78.7% | TK-10 renal 107% | ACHN renal 97.3% | CAKI-1 renal 88.7% | CCRF-CEM leukemia 93.3% | MOLT-4 leukemia 100% | SR leukemia 97.9% | RPMI-8226 leukemia 96.9% | OVCAR-8 ovarian 105% | OVCAR-5 ovarian 94.4% | OVCAR-4 ovarian 105% | SK-OV-3 ovarian 104% | IGROV1 ovarian 106% | OVCAR-3 ovarian 111% | HS 578T breast 97.3% | NCI/ADR-RES ovarian 98%

CCCCCN1C=C/C(=C\C(=O)N(C)c2ccccc2Br)c2ccccc21
inactive: SK-MEL-2 melanoma 109% | EKVX NSCLC 91.2% | SN12C renal 89.2% | UO-31 renal 87.8% | TK-10 renal 99.7% | ACHN renal 104% | CAKI-1 renal 82.2% | CCRF-CEM leukemia 96% | MOLT-4 leukemia 89.3% | SR leukemia 74.3% | RPMI-8226 leukemia 73.6% | OVCAR-8 ovarian 88.7% | OVCAR-5 ovarian 96% | OVCAR-4 ovarian 83.5% | SK-OV-3 ovarian 94% | IGROV1 ovarian 98.5% | OVCAR-3 ovarian 97.4% | HS 578T breast 96.8% | NCI/ADR-RES ovarian 100%

c1ccc(-c2c(-c3ccccc3)[n+](Cc3ccc4ccccc4c3)c(-c3cccc4ccccc34)n2Cc2ccc3ccccc3c2)cc1
active: SK-MEL-2 melanoma -77.9% | EKVX NSCLC -10.9% | SN12C renal -81.6% | UO-31 renal -93.5% | TK-10 renal -78% | ACHN renal -100% | CAKI-1 renal -97.2% | CCRF-CEM leukemia 1.74% | MOLT-4 leukemia -25.8% | SR leukemia -36.5% | RPMI-8226 leukemia -38.7% | OVCAR-8 ovarian -44.4% | OVCAR-5 ovarian -47.8% | OVCAR-4 ovarian -81% | SK-OV-3 ovarian -50.3% | IGROV1 ovarian -71.4% | OVCAR-3 ovarian -88% | HS 578T breast -26.9% | NCI/ADR-RES ovarian -18.9%

C=C1C(=O)O[C@H]2[C@H]1CC/C(COC(=O)NCc1c[nH]c3ccc(Br)cc13)=C\CC[C@@]1(C)O[C@@H]21
active: SK-MEL-2 melanoma 1.8% | EKVX NSCLC -16.5% | SN12C renal -43.2% | UO-31 renal -98.3% | TK-10 renal -68.7% | ACHN renal -71.2% | CAKI-1 renal -92.8% | CCRF-CEM leukemia -13.1% | MOLT-4 leukemia -2.46% | SR leukemia 7.54% | RPMI-8226 leukemia -29.2% | OVCAR-8 ovarian -41.7% | OVCAR-5 ovarian -20.7% | OVCAR-4 ovarian 4.97% | IGROV1 ovarian -46.8% | OVCAR-3 ovarian -87.5%
inactive: SK-OV-3 ovarian 86.9% | HS 578T breast 34.3% | NCI/ADR-RES ovarian 43.5%

Cc1ccc(S(=O)(=O)Nn2c3c(cc(-c4nc5ccccc5s4)c2=O)CCCCCC3)cc1
inactive: SK-MEL-2 melanoma 99.2% | EKVX NSCLC 92.5% | SN12C renal 95.9% | UO-31 renal 78.9% | TK-10 renal 111% | ACHN renal 97.5% | CAKI-1 renal 86.6% | CCRF-CEM leukemia 105% | MOLT-4 leukemia 100% | SR leukemia 97.8% | RPMI-8226 leukemia 97.8% | OVCAR-8 ovarian 92.3% | OVCAR-5 ovarian 105% | OVCAR-4 ovarian 98.5% | SK-OV-3 ovarian 104% | IGROV1 ovarian 95.3% | OVCAR-3 ovarian 102% | HS 578T breast 91.7% | NCI/ADR-RES ovarian 95.8%

CCOC(=O)CCN(CC(C)C)C(=S)Nc1ccccc1
inactive: SK-MEL-2 melanoma 102% | EKVX NSCLC 100% | SN12C renal 98.3% | UO-31 renal 94.4% | TK-10 renal 104% | ACHN renal 101% | CAKI-1 renal 102% | CCRF-CEM leukemia 118% | MOLT-4 leukemia 100% | SR leukemia 97.1% | RPMI-8226 leukemia 115% | OVCAR-8 ovarian 102% | OVCAR-5 ovarian 100% | OVCAR-4 ovarian 112% | SK-OV-3 ovarian 130% | IGROV1 ovarian 102% | OVCAR-3 ovarian 124% | HS 578T breast 117% | NCI/ADR-RES ovarian 105%

C#CCNC(=O)[C@]1(C)CC[C@]2(C)CC[C@@H]3C(=CC[C@H]4[C@@]3(C)CC[C@H]3C(C)(C)C(=O)CC[C@]43C)[C@@H]2C1
inactive: SK-MEL-2 melanoma 96.2% | EKVX NSCLC 100% | SN12C renal 97.9% | UO-31 renal 80.5% | TK-10 renal 86.4% | ACHN renal 98% | CAKI-1 renal 83.1% | CCRF-CEM leukemia 69.4% | MOLT-4 leukemia 93.1% | SR leukemia 55.9% | RPMI-8226 leukemia 69.1% | OVCAR-8 ovarian 96.8% | OVCAR-5 ovarian 102% | OVCAR-4 ovarian 91.4% | SK-OV-3 ovarian 92.1% | IGROV1 ovarian 60.1% | OVCAR-3 ovarian 95.7% | HS 578T breast 126% | NCI/ADR-RES ovarian 94.2%

O=C(CCN1CCCC1)Nc1ccc2c(NCCCCc3ccccc3)c3ccccc3nc2c1
inactive: EKVX NSCLC 38.3% | UO-31 renal 37% | ACHN renal 24.8% | SK-OV-3 ovarian 53.9% | NCI/ADR-RES ovarian 80.8%
active: SK-MEL-2 melanoma -7.21% | SN12C renal -60.8% | TK-10 renal -36.5% | CAKI-1 renal 9.94% | CCRF-CEM leukemia -25.2% | MOLT-4 leukemia -26.2% | SR leukemia -29% | RPMI-8226 leukemia -42.7% | OVCAR-8 ovarian 1.13% | OVCAR-5 ovarian 7.16% | OVCAR-4 ovarian -74.6% | IGROV1 ovarian -18.1% | OVCAR-3 ovarian -82.6% | HS 578T breast -9.34%

COc1ccccc1NC(=O)C1CC(c2ccc(F)cc2)=NO1 (stereo not drawn)
inactive: SK-MEL-2 melanoma 103% | EKVX NSCLC 89.8% | SN12C renal 96.3% | UO-31 renal 82.9% | TK-10 renal 105% | ACHN renal 107% | CAKI-1 renal 95.3% | CCRF-CEM leukemia 104% | MOLT-4 leukemia 103% | SR leukemia 101% | RPMI-8226 leukemia 97.1% | OVCAR-8 ovarian 98.1% | OVCAR-5 ovarian 108% | OVCAR-4 ovarian 102% | SK-OV-3 ovarian 112% | IGROV1 ovarian 105% | OVCAR-3 ovarian 110% | HS 578T breast 94.1% | NCI/ADR-RES ovarian 95.8%

CC(=O)N1c2ccccc2NC2=C(C(=O)NC2(C)C)C1c1ccco1 (stereo not drawn)
inactive: SK-MEL-2 melanoma 84.2% | EKVX NSCLC 95.8% | SN12C renal 99.1% | UO-31 renal 85.2% | TK-10 renal 98.4% | ACHN renal 107% | CAKI-1 renal 90.3% | CCRF-CEM leukemia 80.6% | MOLT-4 leukemia 96.5% | SR leukemia 29.1% | RPMI-8226 leukemia 63.1% | OVCAR-8 ovarian 100% | OVCAR-5 ovarian 95.1% | OVCAR-4 ovarian 93.8% | SK-OV-3 ovarian 95.6% | IGROV1 ovarian 56.7% | OVCAR-3 ovarian 97.1% | HS 578T breast 83.3% | NCI/ADR-RES ovarian 102%

N#CC1=C(/N=C/c2ccccc2)Oc2c(ccc3ccccc23)C1c1ccc([N+](=O)[O-])cc1 (stereo not drawn)
inactive: SK-MEL-2 melanoma 90.8% | EKVX NSCLC 70.7% | SN12C renal 93.5% | UO-31 renal 59.5% | TK-10 renal 166% | ACHN renal 87.9% | CAKI-1 renal 70.1% | CCRF-CEM leukemia 94.5% | MOLT-4 leukemia 94.4% | SR leukemia 81% | RPMI-8226 leukemia 92% | OVCAR-8 ovarian 95% | OVCAR-5 ovarian 101% | OVCAR-4 ovarian 88.2% | SK-OV-3 ovarian 86.9% | IGROV1 ovarian 56.6% | OVCAR-3 ovarian 86.4% | HS 578T breast 91.6% | NCI/ADR-RES ovarian 95.6%

O=C(/C=C(/C=C/c1csc2ccccc12)OB(F)F)/C=C/c1csc2ccccc12
inactive: SK-MEL-2 melanoma 73.1% | EKVX NSCLC 23.7% | TK-10 renal 23.7% | CAKI-1 renal 10.1% | OVCAR-5 ovarian 60.6% | SK-OV-3 ovarian 100% | IGROV1 ovarian 11.3% | NCI/ADR-RES ovarian 18.3%
active: SN12C renal -9.88% | UO-31 renal -5.1% | ACHN renal 7.13% | CCRF-CEM leukemia -20.5% | MOLT-4 leukemia -18.6% | SR leukemia 3.63% | RPMI-8226 leukemia -12% | OVCAR-8 ovarian -9.55% | OVCAR-4 ovarian -0.888% | OVCAR-3 ovarian -14.2% | HS 578T breast 3.47%

COc1ccccc1/C=C1\Oc2cc(OCCN3CCCC3)ccc2C1=O
inactive: SK-MEL-2 melanoma 106% | EKVX NSCLC 85.9% | SN12C renal 88.8% | UO-31 renal 66.3% | TK-10 renal 97.9% | ACHN renal 94.2% | CAKI-1 renal 94.3% | CCRF-CEM leukemia 54.7% | MOLT-4 leukemia 68.7% | RPMI-8226 leukemia 82.2% | OVCAR-8 ovarian 91.8% | OVCAR-5 ovarian 86.2% | OVCAR-4 ovarian 93.9% | SK-OV-3 ovarian 98.2% | IGROV1 ovarian 97.3% | OVCAR-3 ovarian 96.2% | HS 578T breast 80.6% | NCI/ADR-RES ovarian 90.9%
active: SR leukemia -8.89%
